Reference: ChEMBL document CHEMBL3988442, “University of Dundee, Small-Polar-MMV Screening Library” (2021)
Screen size: about 53,000 compounds; about 900 (1.7%) showed an effect of 50% or more. The full list was thinned out, with strong results kept by preference.

system: Mycobacterium tuberculosis; test: Cornell - Phenotypic assay to identify agents that inhibit growth of Mycobacterium tuberculosis; type: functional; set-up: scale not given: direction of the effect not stated beside the values; conditions: 10 mM as filed; unlikely as a test dose

Compound | Percent Effect [%]
CNc1ncc2c(n1)CN(CCc1ccc(Cl)cc1)C2=O | 6.698
Cc1ccc(-c2nnc(CNCCn3cc(C)cn3)o2)cc1 | 51.67
Cn1c(NC(=O)CNC(=O)C2CC2)nc2cc(Cl)ccc21 | -3.36
Cn1cc(-c2csc(N3CCCCCC3)n2)cn1 | 18.17
CCc1nnc(CN(C)c2nccc(CCC(F)(F)F)n2)o1 | 6.8
CCC(c1ccccc1)S(=O)(=O)CCO (stereo not drawn) | -20.37
CCc1ccc(CN2CCN(c3ccc(Cl)nn3)CC2)nc1 | 44.3
CN(CC(=O)N(CCC#N)c1ccccc1)C1CCc2ccccc21 (stereo not drawn) | 6.676
CN(C)C(=O)CN1C[C@H]2CN(Cc3cccc(F)c3)C(=O)[C@H]2C1.O=C(O)C(F)(F)F | 15.1
OCCn1nccc1C1CCN(CCOc2ccccc2)CC1 | -26.3
CN(CCc1ccncc1)c1cnn(C)c(=O)c1Br | -2.68
COCCCN(CCOC)C(=O)Nc1ccc(C)cc1C | -5.189
COc1cc2c(cc1CN1CCC3(CCCN(C)C3=O)C1)OCCO2 (stereo not drawn) | 14.22
CC(C)N1CC2(CCCN(c3ccnc4ccccc34)C2)CCC1=O (stereo not drawn) | 17.47
Cc1cn2c(n1)CCC(NC(=O)CNS(C)(=O)=O)C2 (stereo not drawn) | -12.28
Cc1csc(N2CCN(Cc3cccnc3)CC2C)n1 (stereo not drawn) | 17.54
Cc1cn2c(n1)CCC(NC(=O)Cn1cncn1)C2 (stereo not drawn) | -12.63
CC(C)CCC(=O)N(C)CC(=O)Nc1ccc(Br)cn1 | -12.94
Cc1cc2c(cc1Cl)C=CC1(CCN(CC(=O)NC3CCCC3)CC1)O2 | 71.56
Cc1nc(Nc2nnc(C)s2)cc(C2CCCN2c2ccncc2)n1 (stereo not drawn) | -13.84
CC(C)N1CCCC1c1cc(CCO)[nH]n1 (stereo not drawn) | 11.54
COc1ccc(Cl)cc1CCNC(=O)NCc1ccncc1 | 59.54

Compound | Percent Effect [%]
COc1cc(C(=O)N(CCC#N)Cc2ccccn2)ccc1C | 2.226
CC(C)c1nccc(C2CC(=O)Nc3n[nH]c(C4CCC4)c32)n1 (stereo not drawn) | 28.48
COc1cccc2c1ccn2CCNC(=O)CC(C)C | -27.68
O=C(NC1CCCN(CCc2ccccc2)C1)c1ccccn1 (stereo not drawn) | 35.43
COc1ccccc1N1CCC(CNCc2ccc(C#N)cc2)C1 (stereo not drawn) | 28.32
c1ccc(C2CCN(c3cncc(-n4cccn4)n3)CC2)cc1 | 25.96
Cl.NC(CC1CCCCC1)c1ccccc1 (stereo not drawn) | 52.12
O=S(=O)(c1ccccc1)N1CCC2(CCCN2Cc2cccc(F)c2)C1 (stereo not drawn) | 5.302
N#Cc1nc(COc2ccc3c(c2)OCO3)oc1NC1CC1 | 0.1825
Cl.c1ccc(CCNc2cccc(C3CCCNC3)n2)cc1 (stereo not drawn) | 12.44
O=C(Nc1cnn(Cc2ccc(Cl)cc2)c1)N[C@@H]1C=C[C@H](CO)C1 | 24.39
Cc1nc(NC2CCCC2)cc(C2CCN2C(=O)c2ccccn2)n1 (stereo not drawn) | -60.39
O[C@@H]1CN(Cc2cc(Cl)cc3cccnc23)C[C@@H]1O | 5.63
O=C(O)C(F)(F)F.c1ccc(CN2CCC3(CC2)CC(Nc2nccs2)CO3)nc1 (stereo not drawn) | 10.27
Cc1ccc2nnc(C(=O)NCC3CCCC3)nc2c1 | 99.7
CC(Cn1cccn1)NCc1csc(-c2cccs2)n1 (stereo not drawn) | 61.96
Cc1cc(C2CCCN(C(=O)c3cccnc3)C2)ccn1 (stereo not drawn) | -13.34
CN(Cc1ccco1)[C@@H]1CN(C(=O)C2CCOCC2)C[C@@H]2CCCO[C@@H]21.O=C(O)C(F)(F)F | -2.901
O=C(c1cc(-c2ccco2)cs1)N1CCCC1 | 81.62
CCC(O)CN1CCN(C(=O)c2ccc(Cn3cccc3)cc2)CC1 (stereo not drawn) | -35.22
COc1cccc(CN2CCCC(Cn3nc(C)nc3C)C2)c1 (stereo not drawn) | 16.57
O=C(c1ccc(COc2ccccc2Cl)o1)N1N=CCC1(O)C(F)(F)F (stereo not drawn) | 1.91

Compound | Percent Effect [%]
CC(c1cccnc1)N(C)C(=O)NCCOc1ccc(C#N)cc1 (stereo not drawn) | 12.58
CC1CCC(NS(=O)(=O)CC(=O)NCC2CCC2)CC1 (stereo not drawn) | 57.41
COCCn1c(CN2CCCO2)cnc1S(=O)(=O)CC1CCCCC1 | 19.4
Cc1nc2c(Nc3cccc(C#N)c3)nc(N)nc2n1C | 106.8
CCc1nccn1C1CCCN(C(=O)c2cn3c(C)cccc3n2)C1 (stereo not drawn) | 3.072
CCc1nc(C(=O)N(CC)CC(=O)N(C)C)nn1-c1ccccc1Cl | 10.69
CCCc1noc(CCC(=O)N2CCCC2c2ccsc2)n1 (stereo not drawn) | 22.08
Cn1cc(S(=O)(=O)N2CCC(OCCCc3ccccc3)C2)cn1 (stereo not drawn) | 25.94
CN(C)c1nc2n(c(=O)n1)CCN2C(=O)Nc1ccc(Cl)c(Cl)c1 | 104.9
CCCNc1ccc(C(=O)NCCc2cccc(Cl)c2)cn1 | -5.958
COc1ccc(C(=O)NCCNC(=O)c2scnc2Cl)cc1 | -54.01
CC(NCCn1c(=O)oc2ccccc21)c1ccccn1 (stereo not drawn) | 11.05
COc1cccc(CCC2CCCN(C(=O)c3ccc(OC)o3)C2)c1 (stereo not drawn) | 67.76
c1cc(C2CCN(c3cnccn3)CC2)ncn1 | 5.379
Fc1cccc(N2C[C@H]3CCN(c4cccnc4)C[C@H]3C2)c1.O=C(O)C(F)(F)F | 50.35
CCOc1cccc2c1OCC(C(=O)NS(=O)(=O)c1c(C)noc1C)=C2 | 106
CCc1ncc(S(C)(=O)=O)c(C2CCCNC2)n1 (stereo not drawn) | 21.49
Cc1ncc(S(=O)(=O)Nc2ccnn2C(C)C)[nH]1 | 85.6
CCOc1ccccc1CCNC(=O)NCC(O)c1ccsc1 (stereo not drawn) | 26.35
O=C(CSC1CCCC1)N1CCN(C(=O)C2CC2c2cccs2)CC1 (stereo not drawn) | 19.24
O=C(NCCn1ccnc1)c1cccc(Br)c1 | 9.854
c1ccc(-n2ncc(CN3CCCC(Cn4cncn4)C3)n2)cc1 (stereo not drawn) | 2.145

Compound | Percent Effect [%]
O=C(Cc1c[nH]c2ccccc12)N1CCN(C(=O)c2ccoc2)CC1 | -1.862
O=C(c1cccc2[nH]ncc12)N1CCCC1c1noc(C2CC2)n1 (stereo not drawn) | 0.6634
CCn1cc(NC(=O)CN2CCC(Oc3ccccc3C)CC2)c(C)n1 | 45.29
COc1ccc(C(=O)NCCC(N)=O)c(I)c1 | -0.6619
Cc1cnn(C2CN(Cc3nc(C(C)(C)C)no3)C2)c1 | -9.455
CCOCC(=O)N1CCc2nc(C)nc(NC(C)C)c2CC1 | -12.05
COC(=O)Cn1nc(-c2ccccc2F)ccc1=O | -14.4
Cc1ccc(C(=O)Nc2nc(C)no2)cc1 | 27.63
CCCc1nc(NC2(COC)CCCC2)c2cnn(C)c2n1 | 21.48
c1cc2n(n1)CC(CNCc1ccc(OC3CCCC3)nc1)CN2 (stereo not drawn) | -62.66
Cc1ccccc1N1CCN(c2nc(N(C)C)nc3c2CCNC3)CC1 | -18.26
CCN(CC1CCCO1)C(=O)Nc1ccc(F)cc1OC (stereo not drawn) | 2.654
COc1ccc(OCc2cc(C(=O)N3CCCCO3)n[nH]2)c(Cl)c1 | 106.4
CCOc1c(Cl)cc(/C=C/c2ncc(C(=O)O)s2)cc1OC | 33.38
CCOC(=O)c1n[nH]cc1-c1cncn1CC(C)n1nc(C)cc1C (stereo not drawn) | -15.99
Cn1ncc2c(N3CCN4CCCCC4C3)nc(C3CCCC3)nc21 (stereo not drawn) | 27.57
COCC(=O)N1CCCC1(C(=O)N(C)C)c1cnccn1 (stereo not drawn) | 19.92
CC(C)C(=O)N1CCN(C(=O)c2cc(C(C)C)no2)[C@H]2CS(=O)(=O)C[C@H]21 | 24.89
CC(=O)N1CCc2c(nc(N(C)C)nc2N(C)CCC2CCCCO2)C1 (stereo not drawn) | -8.037
CN(CCC(F)(F)F)c1nc2ccccc2c(=O)[nH]1 | -4.598
Cc1nn(C)cc1NC(=O)CC1CCN(C(=O)Cc2ccccc2)CC1 | -9.652
Cc1cc(C)n(C2CN(Cc3ccccn3)C2)n1 | -9.481

Compound | Percent Effect [%]
Cc1nn(C)cc1C(=O)Nc1cccc(CN2CCC(CO)CC2)c1 | -50.57
Cc1nc(CN2CCCN(Cc3nc4c(F)cccc4[nH]3)CC2)no1 | -62.54
CCn1ccc(-c2cc(NCCCOc3ccccc3C)nc(C)n2)n1 | 93.67
Cc1cnc(C(=O)N2CCN3C[C@H](OCc4cccnc4)C[C@H]3C2)cn1 | -31.84
CNc1ccc(C2CN(c3nc(C)cc(C)n3)CCO2)nc1 (stereo not drawn) | 51.49
O=C(NCc1cccs1)NCC(O)c1ccoc1 (stereo not drawn) | 18.49
Cc1nc(C)c(CCN2CCC(Oc3ccccc3F)CC2)s1 | 50.26
Fc1cnc(N2CCOC3(CCN(Cc4ccsc4)CC3)C2)nc1.O=C(O)C(F)(F)F.O=C(O)C(F)(F)F | 103.8
Cc1cc(O)c(OCC(=O)/N=c2\[nH]c(C)c(C)s2)cn1 | 27.09
O=C(NCCCOCC1CCCO1)c1cccnc1N1CCOCC1 (stereo not drawn) | -37.06
CSCC[C@@H](CO)Nc1nc(-c2ccccn2)nc2c1c(C)nn2C | 2.174
CNC(=O)[C@@H]1CN(C(=O)COC)C[C@H]1c1ccnc(N2CCCC2)n1 | 50.96
Cc1nn(C)c2nc(N(Cc3cnn(C)c3)C3CCCCC3)sc12 | 56.52
COc1ccc(Cl)cc1CCNC(=O)NCc1noc(C)n1 | 15.04
Cn1cc(CN2CCCCC2c2ccc(-c3cnn(C)c3)nc2)cn1 (stereo not drawn) | 0.8308
CCOc1cccc2c1OCC(C(=O)NS(=O)(=O)Cc1ccccc1)=C2 | 106.8
CC(NC(=O)N1CCN(c2ccc(Cl)cc2)CC1)C(=O)N1CCSCC1 (stereo not drawn) | 21.43
CC(c1nccs1)N(C)S(=O)(=O)NCc1ccccc1 (stereo not drawn) | -14.93
O=C(CC1CCCC1)NCCS(=O)(=O)N1CCN(c2ccccn2)CC1 | -6.415
Cn1cc(N2C(=O)CC[C@@H]3[C@H]2CCN3C(=O)c2cscn2)cn1.O=C(O)C(F)(F)F | 15.97
